Rows were chosen to be rich in hits. Some 2.3% of all compounds tested hit in one or more screens of this group.
POLH inh – DNA polymerase eta (human) inhibition; recombinant Pol eta, fluorescent DNA replication assay; hit rate 1.2% among 390,000; Potency, µM (doses to about 114 µM), for inactives: top-dose activity change, negative = inhibition, hits mostly inhibitors; Q9Y253; note: % is set by controls: 0 for no effect and ±100 for the full control effect
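Pol eta (10 nM) was preincubated with compounds for 15 min at room temperature, after which fluorescent replication substrate (50 nM final) was added to start the reaction. Fluorescence was read kinetically at 0 and 10 min.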
POLK inh – DNA polymerase kappa (human) inhibition; Q9UBT6; purified Pol kappa, fluorescent DNA synthesis assay, 10 min; Potency, µM (series often up to 107 µM), for inactives: at the top dose activity, negative = inhibition, usual class: inhibitors; hit rate 0.53% among 400,000; AID 588579; note: % is set by controls: 0 for no effect and ±100 for the full control effect
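50 nM final substrate added after 15 min RT preincubation of 10 nM Pol kappa with compound; fluorescence read at 0 and 10 min.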
WRN helicase inh – blocks human WRN helicase. Q14191. WRN helicase unwinding, fluorescent forked duplex, kinetic. Potency, µM (doses to about 114 µM), for the others: at the top dose activity change, negative = inhibition, hits mostly inhibitors. hit rate 0.46% among 360,000; note: % is set by controls: 0 for no effect and ±100 for the full control effect; nearly all actives have a fitted effect of over 55% in size
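Enzyme (20 nM final) and test compound sit together 15 min at room temperature before substrate addition. Substrate is a single-forked duplex oligonucleotide (100 nM) labelled with fluorophore and quencher, with 2 mM ATP; helicase unwinding raises red fluorescence, read kinetically.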
POLI inh – DNA polymerase iota (human) inhibition; Q9UNA4; Pol iota fluorescent replication assay, 10 min; Potency, µM (top dose mostly 115 µM), for the others: top-dose activity, negative = inhibition, actives largely listed as inhibitors; hit rate 1% among 390,000
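Pol iota at 10 nM preincubated 15 min with compounds at room temperature; reaction started with fluorescent substrate, 50 nM final. Fluorescence read kinetically at 0 and 10 min; buffer-only wells as negative control.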
POLB inh – inhibitors of human DNA polymerase beta. P06746. Pol beta primer extension/strand displacement, fluorescence kinetic. Potency, µM (top dose mostly 114 µM), without a hit: top-dose activity change, negative = inhibition, hits mostly inhibitors. hit rate 1.3% among 340,000; note: % is set by controls: 0 for no effect and ±100 for the full control effect
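Kinetic readout of DNA synthesis with strand displacement by Pol beta. Compound and 10 nM enzyme sit 15 min at room temperature; 50 nM substrate starts the reaction, read immediately and at 10 min.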
Active calls of the source: *; ? = inconclusive; . = no result shown; ! = not confirmed by another sample; [ ] = another dose, or the depositor's remark. Calls come from the whole dose curve; as a rule, active = well fitted curve in the direction sought with a large enough effect; inconclusive = small, poorly fitted or top-dose-only effect, or another doubt; inactive = no such curve, though single readings can be large; an effect the other way counts as inactive or inconclusive. Potency is the fitted concentration of half-maximal effect.

SMILES | POLH inh | POLK inh | WRN helicase inh | POLI inh | POLB inh
CC(=O)Nc1cccc(NC(=O)CSc2ccc(-c3ccco3)nn2)c1 | 17.8µM* | ? | -23.5% | 22.4µM* | 25.1µM*
COC(=O)c1ccccc1NC(=O)COc1ccccc1C(=O)Nc1ccccc1 | . | 2.6% | . | 12.6% | .
Cc1ccc2c(c1)sc[n+]2Cc1ccccc1 | -10.1% | -13.0% | 1.5%[11.6 µM] | 44.7µM* | 22.5%
Cc1ccc(-n2cc(C(=O)Oc3ccc(F)cc3)c3ccccc3c2=O)cc1 | 0.0% | -5.7%[60.1 µM] | . | 11.9% | -20.4%
COc1ccc2nc(-c3ccccc3)cc(C(=O)OCC(=O)N3CC(C)OC(C)C3)c2c1 (centres undefined) | 79.4µM* | -26.3% | -2.9%[11.6 µM] | ? | .
COc1cc2c(NC3CCN(C)CC3)nc(N3CCCN(C)CC3)nc2cc1O | . | -26.8% | . | 16.0% | .
Cc1ccc(S(=O)(=O)N2CCN(c3nc(-c4cccs4)cc4ccccc34)CC2)cc1 | . | -11.3% | . | 27.1% | .
O=C(Nc1cc(C(=O)Nc2ccc(S(=O)(=O)O)cc2S(=O)(=O)O)cc(C(=O)Nc2ccc(S(=O)(=O)O)cc2S(=O)(=O)O)c1)Nc1cc(C(=O)Nc2ccc(S(=O)(=O)O)cc2S(=O)(=O)O)cc(C(=O)Nc2ccc(S(=O)(=O)O)cc2S(=O)(=O)O)c1 | 0.1µM* | 0.178µM*! | . | 1.26µM* | 0.224µM*
Cc1ccc(NC(=O)Cn2ncc(Cl)c(Cl)c2=O)cc1S(=O)(=O)N1CCCCC1 | -10.8% | ? | -8.3% | 50.1µM* | .
O=c1c(O)c(-c2cc(O)c(O)c(O)c2)oc2cc(O)ccc12 | . | 0.238µM* | . | . | .
CCOc1ccc(C(=O)OCC(=O)NCc2ccco2)cc1OCC | ? | ? | ? | ? | 20µM*
CC(C)(C)c1ccc(C(=O)N/C(=C\c2ccco2)C(=O)Nc2ccccc2C(=O)O)cc1 | 35.5µM* | ? | -30.9% | ? | ?
Cc1c(NC(=O)c2cc([N+](=O)[O-])ccc2N2CCOCC2)cccc1-c1nc2ccccc2o1 | -21.5% | 9.4% | . | 22.4µM* | 11.0%
COc1ccc(NC(=O)COc2ccc(/C=C/c3cccc[n+]3C)cc2OC)cc1 | -14.4% | ? | -1.3%[11.6 µM] | 44.7µM* | 11.2µM*
Cc1cc(C)cc(NC(=O)C(=O)NC(C)c2ccccc2)c1 (centres undefined) | 9.8% | -5.1% | . | 8.6% | -1.9%
Cc1nn(-c2ccccc2)c(Cl)c1C(=O)NCc1cccs1 | ? | -41.3% | -7.0% | ? | 12.6µM*
O=C(O)/C=C/c1ccc(S(=O)(=O)Nc2cccnc2)cc1 | 2.0% | -6.2% | -31.7% | 141.7% | 2.9%
N[C@H](C(=O)O)[C@H]1C[C@H]1C(=O)O | . | 5.5%[19.4 µM] | . | . | .
O=C(NCc1ccc(/C=c2\sc3n(c2=O)CCN=3)o1)C(=O)Nc1ccccc1 | . | . | . | . | 4.47µM*
CCc1ccc(NC(=O)CC2C(=O)N(c3ccc(Cl)cc3)C(=O)N2C2CCCC2)cc1 (centres undefined) | -14.5% | ? | . | 89.1µM* | -0.3%
C/C=C/c1ccc(OCC(=O)O)c(OC)c1 | 35.5µM* | -21.5% | -3.7%[11.6 µM] | -11.6% | ?
Cc1ccc(-c2cc(C(F)(F)F)n3nc(-c4ccc(Cl)cc4)cc3n2)cc1 | -9.0% | -27.8% | . | 28.7% | -4.1%
O=C(COc1ccccc1C(=O)Nc1cccnc1)Nc1ccc(Br)cc1 | . | 9.1% | . | -19.4% | .
O=[N+]([O-])c1ccc(-c2csc(N/N=C/c3cccnc3)n2)cc1 | -1.8% | -16.5% | -5.3% | -22.8% | 24.5%
CCOc1cccc(CC(=O)N2CCc3c([nH]c4ccccc34)C2c2ccccc2)c1OCC (centres undefined) | -20.9% | -3.1%[60.1 µM] | . | 11.6% | -0.8%
SMILES | POLH inh | POLK inh | WRN helicase inh | POLI inh | POLB inh
O=C(O)C1CC=CCC1C(=O)Nc1ccc2c(c1)OCCO2 (centres undefined) | ? | -3.7% | -2.7% | -15.5% | 20µM*
COc1ccc(/C=C/c2cnc3ccccc3n2)cc1OC | . | -14.2% | . | -1.4% | .
CCCCn1c(/C=C/c2ccco2)nc2ccccc21 | ? | -9.8% | -33.6% | ? | 8.91µM*
COc1ccccc1NC(=O)COC(=O)c1ccc([N+](=O)[O-])s1 | ? | -33.1% | 5.8%[11.6 µM] | 79.4µM* | 7.08µM*
CCCCn1c(SCC(=O)c2ccc(OC)cc2OC)nc2cc(S(N)(=O)=O)ccc21 | 25.1µM* | ? | ? | 44.7µM* | 39.8µM*
COCCOC(=O)c1[nH]c2c(c1C)C(=O)CC(c1ccc(N(C)C)cc1)C2 (centres undefined) | ? | -27.4% | -8.3% | 18.0% | 0.5%
CC1C2(C)OC(=N)C(C#N)(C(C)O2)C1(C#N)C#N (centres undefined) | -6.9% | 2.6% | 79.4µM* | ? | -15.5%
O=C(O)/C=C/c1ccc(O)c(O)c1 | -17.4% | ? | 1.7% | 9.8% | ?
CCCCNC(=S)N1CCN(C(c2ccccc2)c2ccccc2)CC1 | -24.5% | -10.2% | -0.5% | 100.4% | 0.0%
CCN(CCCNC(=O)c1cc2cc3ccc(OC)cc3nc2s1)c1cccc(C)c1 | ? | ? | . | 79.4µM* | 3.98µM*
CCN(CCCNC(=O)c1cc2cc3ccc(OC)cc3nc2s1)c1ccccc1 | ? | 79.4µM* | . | 79.4µM* | 11.2µM*
COc1ccc(C)cc1NC(=O)Cn1c(=O)cc(C)c2c(C)nn(C)c21 | . | -11.6% | . | 18.1% | -0.7%
O=C(OCc1nnc(-c2ccccc2)o1)c1cccc(S(=O)(=O)N2CCOCC2)c1 | -13.6% | 89.1µM* | -7.5% | 13.2% | .
O=C(COC(=O)c1ccco1)NCc1ccco1 | -7.6% | -3.6% | -11.2% | -16.1% | -6.3%
O=C(Cc1cccs1)N/N=C/C=C\c1ccco1 | 50.1µM* | ? | ? | ? | ?
CCOC(=O)c1[nH]c2ccccc2c1NC(C)=O | -14.5% | -5.2% | 0.1% | -1.8% | 79.9%
O=S(=O)(c1ccccc1)N1CCSC1c1ccco1 (centres undefined) | ? | -7.9% | -21.0% | ? | 44.7µM*
COc1ccc(-c2nc3n(n2)C(c2ccc(OC)c(OC)c2)C(C(=O)Nc2cccnc2)=C(C)N3)cc1 (centres undefined) | 50.1µM* | -7.6%[60.1 µM] | . | 2.0% | 0.7%
O=C1NC(=S)S/C1=C/c1ccc(OC(=O)c2ccco2)cc1 | ? | -1.9% | -11.6% | -11.9% | ?
CC1CC=CC2C1C(=O)N(Cc1ccccc1)C2c1ccc(Br)cc1F (centres undefined) | . | -5.7% | . | -5.6% | .
Cc1cccc(Nc2nnc(SC/C(O)=C(\C#N)c3nc4ccccc4[nH]3)s2)c1C | ? | -4.1% | -31.0% | -1.4% | -27.0%
c1ccn2cc(-c3ccc4c(c3)OCO4)cc2c1 | -13.9% | -35.5% | -6.3% | 44.7µM* | 39.8µM*
